High-throughput results deposited in PubChem BioAssay by several laboratories.
A selection: hits, their analogues and other compounds. The true share with any hit is near 5.9%.
GAA850 FXN act – increases GAA850 frataxin promoter reporter activity; HEK293 lucGAA850 FXN promoter luciferase reporter, 24 h; percent of 10 µM SAHA response; activation, % at 6 µM; actives 0.56% (n = 360,000);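 active = activation above the average of all compounds screened plus 3 SD, cutoff fixed separately per campaign, cut at about 7.5% in these data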;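 also: 0% = DMSO wells and 100% = 10 µM SAHA wells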
HSP90 refold inh – blocks HSP90-mediated luciferase refolding in reticulocyte lysate; Rabbit reticulocyte lysate, luciferase refolding luminescence, 3 h; inhibition, % at 5.6 µM; actives 0.91% (n = 290,000); AID 1789;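 active = inhibition above the screen-wide mean plus 3 SD, computed separately per campaign, cut at about 16% in these data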;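 also: 0% = DMSO wells and 100% = 60 µM geldanamycin wells; inhibitors lower the luminescence because luciferase stays unfolded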
NR0B1 inh – inhibitors of human orphan nuclear receptor DAX1 (NR0B1); actives 0.99% (n = 340,000); HEK293 Gal4-DAX1 luciferase reporter, luminescence; AID 504766; inhibition, % at 6.75 µM; P51843;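 active = inhibition above the mean over all tested compounds plus 3 SD, cut at about 4.2% in these data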;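 also: 0% = DAX1-transfected cells with DMSO and 100% = empty-vector control cells with DMSO; inhibition shows as a rise in luminescence from relieved DAX1 repression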
Target sequence (P51843 207-470 limits assumed): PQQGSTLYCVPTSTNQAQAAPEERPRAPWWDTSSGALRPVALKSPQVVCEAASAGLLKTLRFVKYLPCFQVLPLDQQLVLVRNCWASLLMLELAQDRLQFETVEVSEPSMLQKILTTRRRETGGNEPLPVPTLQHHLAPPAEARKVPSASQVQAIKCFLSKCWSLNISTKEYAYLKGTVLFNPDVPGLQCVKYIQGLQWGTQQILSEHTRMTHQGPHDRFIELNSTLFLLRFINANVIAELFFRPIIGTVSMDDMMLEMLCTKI
HSF1 inhib – HSF1 inhibition; NIH3T3-HGL HSE-luciferase, MG132-induced, luminescence 8 h; stronger effect = lower value; activity change, negative = inhibition, % at 7.5 µM (by protocol); actives 0.77% (n = 300,000);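 active = more than half of replicate wells show activity change below -50%, luminescence cut by over half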;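 also: luciferase reports HSF-1 transcriptional activity via heat shock element; 0% = median of DMSO wells and -100% = zero luminescence signal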
AHR activator – activators of human aryl hydrocarbon receptor; activation, % at 5 µM; actives 2.5% (n = 320,000); AHR-responsive luciferase reporter cells, luminescence; AID 2796; P35869; in the data active = activation above about 47%;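 also: 0% = vehicle wells and 100% = reference agonist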
HSF-1 act – increases HSF-1 driven luciferase reporter signal. NIH3T3-HGL HSF-1 luciferase reporter, MG132, 8 h; 100% = twice DMSO control signal. activation, % at 9 µM. actives 1.7% (n = 300,000). AID 504408;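 active = mean replicate activation of at least 50% with a set share of replicates each reaching 50%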;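 also: 0% = median of the neutral control wells and 100% = twice that signal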
* marks the source's active call; other numbers are inactive results; / = no result given.

SMILES	GAA850 FXN act	HSP90 refold inh	NR0B1 inh	HSF1 inhib	AHR activator	HSF-1 act
CSc1nc2sc3c(c2c(=O)[nH]1)CCC(C)C3 (stereo unspecified)	0	-2	-1	-1	69*	18
COc1ccccc1NC(=O)COC(=O)c1ccccc1OCC(=O)Nc1ccc(SC(F)F)cc1	2	-1	-1	-11	-3	1
COc1ccc(-c2cc(=O)c3ccccc3s2)cc1	5	14	3	15	94*	23
c1ccc(Nc2cc(Nc3ccccc3)[nH]n2)cc1	6	10	0	16	70*	36
O=C(CCNC(=O)N1CC(=O)Nc2ccccc21)Nc1ccc(Br)cc1F	0	1	1	0	6	0
COc1ccc(Cn2c3ccc(OC)cc3c3nc4ccccc4nc32)cc1	4	-4	-1	1	3	6
CCc1nc2sc3ccccc3c(=O)c2c(=O)n1Cc1ccc(OC)cc1	1	3	-2	-65*	1	-64
CCCN(C(=O)COC(=O)CCC(=O)c1ccccc1)c1c(N)n(Cc2ccccc2)c(=O)[nH]c1=O	0	/	1	/	/	/
CCn1c(SCC(=O)Nc2ccc3c(c2)OCCO3)nnc1C1CC1	-1	-3	1	1	6	14
CCOc1ccc(CN(C)Cc2cc(=O)oc3c(C)c(C)ccc23)cc1OC	1	/	-1	/	/	/
Oc1ccc(C[C@H]2CNC(=S)N2CC2CCCN2C[C@H](Cc2ccccc2)N2C[C@H](Cc3ccc(O)cc3)N(CCc3ccccc3)C2=S)cc1 (stereo partly specified)	-11	/	-1	/	/	/
Cc1ccc(-c2nc(=S)c3c(n2Cc2ccco2)CC(C)(C)OC3)cc1	7.6*	1	-2	9	8	12
O=C(COc1ccccc1)NCC(=O)N/N=C/c1ccc(O)cc1O	0	2	7.1*	-8	0	-29
C/C=C/Cn1c(N2CCCCCC2)nc2c1c(=O)[nH]c(=O)n2C	3	0	-1	-10	-1	6
CCOC(=O)Cc1csc(SCC(=O)/C(C#N)=C(\C)N)n1	0	-4	-1	4	1	-9
CCC1=NN(C(=O)COc2ccccc2)C(O)(c2ccncc2)C1 (stereo unspecified)	2	-1	-1	13	0	11
COc1ccc(-c2cc(=O)c3ccccc3o2)cc1	6	/	8.4*	32	24	42
O=C(NC1CCCC1)C(c1ccncc1)N(Cc1ccco1)C(=O)c1ccc(-c2ccccc2)[nH]1 (stereo unspecified)	0	-1	0	114	26	122*
COc1ccccc1CNc1nc(Oc2cccc(F)c2)c2sccc2n1	2	/	/	/	/	/
Cc1ccc(NC2=C(Cl)C(=O)c3ccccc3C2=O)cc1	4	4	0	30	0	50
CC1Cc2ccccc2N1C(=O)CSc1nc2ccccc2s1 (stereo unspecified)	1	-1	1	19	15	56*
COc1ccc(NC(=O)c2ccc(Br)c(S(=O)(=O)N3CCOCC3)c2)cc1	-3	2	-2	-23	4	-37
CC1=NC(=O)C(N=Nc2ccccc2C(=O)O)N1c1ccccc1 (stereo unspecified)	-2	3	/	-7	/	-21
COc1cc(C=O)ccc1Oc1ccc(S(=O)(=O)N2CCOCC2)cc1[N+](=O)[O-]	2	/	1	/	-1	/
CCCS(=O)(=O)N1CCCC(C(=O)NCCCN(CC)c2cccc(C)c2)C1 (stereo unspecified)	-2	3	-1	27	4	56*
SMILES	GAA850 FXN act	HSP90 refold inh	NR0B1 inh	HSF1 inhib	AHR activator	HSF-1 act
COC(=O)c1ccc(C(=O)OC)c(-n2c(=O)c3ccccc3c3ccccc3c2=O)c1	0	-3	-1	53	1	78*
COc1ccc(-c2cc(C(F)(F)F)c3c(=O)n(-c4ccccc4)[nH]c3n2)cc1	2	-3	1	-2	1	-1
O=C(O)C1Nc2ccc(C(F)(F)F)cc2C2OCCC12 (stereo unspecified)	-1	/	2	0	3	-5
COc1cc(C(=O)Nc2ccn(C)n2)ccc1OC(F)F	4	/	0	/	4	/
O=c1c2c(nc3cc(-c4ccc(Br)cc4)[nH]n13)CCCC2	8	-2	6.3*	22	-4	44
O=C(CSc1ccccc1)Nc1cccc(NC(=O)c2ccco2)c1	2	-1	0	-68*	4	-75
O=C(Nc1ccc2nc3ccccc3nc2c1)c1ccc(Br)cc1	6	-4	-1	9	-1	7
CCC1COC(c2cccn2Cc2ccccc2Cl)=N1 (stereo unspecified)	2	4	5.9*	1	-3	9
CC(=NCc1cccnc1)C1=C(O)c2ccccc2C1=O	2	3	0	6	74*	3
CCCCC(=O)Nc1ccc(C(=O)NCCc2ccccc2)cc1	0	5	1	2	9	26
Cc1c(C(=O)NCc2cccc(C(F)(F)F)c2)sc(=O)n1Cc1ccccc1F	-3	/	/	/	/	/
CC(O)CNc1nc2sc3c(c2c(=O)n1Cc1ccco1)CCCCC3 (stereo unspecified)	7	7	1	-24	8	-37
COc1ccc2c(c1)C(c1cccs1)=NNC(c1ccncc1)=N2	9.4*	-1	-1	6	7	22
COc1cc(/C=C(/C#N)c2ccccc2)ccc1Oc1ccc([N+](=O)[O-])cn1	-1	1	-2	-3	-2	29
O=c1c(-c2ccc3c(c2)OCCO3)coc2cc(O)cc(O)c12	5	2	2	26	-2	71*
O=C(CN1CCc2ccccc2C1)Nc1ccc(F)cc1	0	0	4.2*	1	/	-17
N#Cc1ccccc1CSc1nc2ccc(NC(=O)c3ccccc3C(=O)O)cc2s1	5	2	0	14	50*	48
CCCCN(C)CCNC(=S)Nc1ccc2nc(N3CCN(CC)CC3)cc(C)c2c1	2	-1	0	-4	-1	-3
COc1ccc(OC)c(N(CC(=O)N2CCC(C)CC2)S(=O)(=O)c2ccccc2)c1	-2	2	1	19	-1	60*
CCc1nnc(NC(=O)COc2ccc3c(c2)OCO3)s1	0	-4	-1	2	38	6
COc1cc(OC)c(C(=O)Nc2cc(Cl)ccc2-n2cncn2)cc1OC	1	/	-1	2	59*	20
O=[N+]([O-])c1ccc(OCCCCCN2CCOCC2)cc1	-1	0	5.0*	-4	-2	-4
C/C(CCc1ccco1)=N\NC(=O)CNc1c(Br)cc(Br)cc1Br	0	-1	6.8*	7	6	9
Cc1cccc(C(=O)Nc2ccc3ccccc3c2)c1	3	1	6.8*	38	4	66*
Cc1cc(C)n(-c2nc3ccccc3s2)n1	3	-2	0	-84*	4	-88
Nn1c(SCC(=O)NCc2ccccc2)nnc1C1CC1	1	0	2	12	-2	52*
COc1ccc(OC)c(NC(=S)N(CCc2c(C)[nH]c3ccccc23)Cc2cccs2)c1	-3	5	0	11	50*	23
